Screens (PubChem BioAssay)
Hits are enriched below; roughly 1% of the tested compounds scored in any of these assays.
SSB-PriA inh = K. pneumoniae PriA-SSBct interaction inhibition; AlphaScreen SSBct-PriA binding, biotinylated peptide; inhibition, % at 33 µM; 0.6% of 430,000 active; AID 1272365; in the data active = inhibition mostly above about 37%, no sharp cut-off; inactive = mostly below about 20%;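 also: plate controls were negative control peptide for no effect and reference peptide for full effect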
TcdB inh = inhibitors of Clostridioides difficile toxin B glycohydrolase. inhibition, % at 9.99 µM. TcdB glycohydrolase enzymatic assay, plate reader. AID 652162. 0.24% of 350,000 active; in the data active = inhibition above about 10%
FadD28 binding = blocks FadD28 binding to the bisubstrate probe | inhibition, % at 12.5 µM | 0.22% of 360,000 active | fluorescence polarization; in the data active = inhibition above about 8.5%, passing the limit was not always enough
PrP UTR inh = inhibition of PrP 5' UTR reporter expression. cell-based PrP 5' UTR mRNA reporter, plate reader. inhibition, % (test concentration not listed). 0.35% of 340,000 active. AID 488862; in the data active = inhibition above about 52%; also: 0 = median of the neutral control wells
BioA inh = inhibitors of Mycobacterium tuberculosis BioA enzyme; purified M. tuberculosis BioA enzyme, plate reader; inhibition, % at 9.99 µM; 0.096% of 360,000 active; AID 602481; in the data active = inhibition above about 40%
Mtb hypoxia inh = Mtb hypoxia fluorescent reporter inhibition; fluorescence inhibition, % (concentration not given with the values); M. tuberculosis hypoxia-regulated fluorescent reporter, fluorescence; 0.1% of 300,000 active; in the data active = fluorescence inhibition mostly above about 23%, no sharp cut-off; inactive = mostly below about 17%
PrP UTR cherry = prion 5' UTR mRNA inhibition, cherry-pick retest. AID 504592. shares compounds with PrP UTR inh. 48% of 1,100 active. inhibition, % at 2.5 µM. cell-based prion protein 5' UTR reporter, plate reader; in the data active = inhibition above about 54%
Starred values were filed as active, the others as inactive; i = inactive; u = inconclusive; x = not tested or not shown.

SMILES	SSB-PriA inh	TcdB inh	FadD28 binding	PrP UTR inh	BioA inh	Mtb hypoxia inh	PrP UTR cherry
COc1cc(-c2noc(C)c2/C=C/c2cccc([N+](=O)[O-])c2)cc(OC)c1OC	1	3	-1	58*	5	x	71*
CCN(CC)CCNc1ccc(CO)c2oc3cc(Cl)ccc3c(=O)c12	x	0	0	x	-4	x	x
COc1ccc(CNc2oc(COc3ccc(Cl)cc3)nc2C#N)cc1	1	x	-8	-85	0	5	x
Cc1ccc(NC(=O)C2CCCN(S(=O)(=O)c3cnc[nH]3)C2)c(Br)c1 (stereo unspecified)	-5	1	-3	73*	0	x	-1
O=C(COC(=O)c1ccc[nH]c1=O)Nc1ccc(N2CCCCC2)cc1	-1	-1	-4	62*	0	8	u
CCCN=C1N(C)C[C@@H]2[C@@H]3C(=O)N(Cc4ccccc4)C(=O)[C@@H]3[C@](CC)(C(=O)OC)N12	-7	1	-1	-1	-1	-16	x
COc1ccc(CC(=O)OCC(=O)N2CCN(S(=O)(=O)c3ccc(C)cc3C)CC2)cc1	-7	0	-3	88*	0	17	-12
COc1ccc(CCNC(=O)C2CC2)cc1	-7	1	-3	-10	x	10	x
CN1CCN(c2ccc(-c3ccc4ccccc4n3)cc2)CC1	-2	3	1	92*	x	-3	91*
O=C(NC1CCS(=O)(=O)C1)c1cccc(Br)c1 (stereo unspecified)	-6	0	1	-9	-2	1	x
CCN(CC)c1ccc(/C=N/N=C(N)N)c(O)c1	x	-11	0	62*	x	x	90*
O=C1NC(=O)C(=Cc2ccc(-c3cc(Cl)ccc3[N+](=O)[O-])o2)C(=O)N1	5	2	4	-23	x	-1	x
Cc1cccc(C(=O)N(Cc2ccco2)c2c(N)n(Cc3ccccc3)c(=O)[nH]c2=O)c1	1	-1	-2	90*	0	-5	-46
Cc1ccc(OCc2nnc(NC(=O)c3cccnc3)s2)cc1	-5	1	-1	-17	x	1	x
O=C(Cn1cnc(-c2ccccc2)cc1=O)NCCn1ncccc1=O	4	x	x	x	x	x	x
Cc1nn(-c2ccccc2)c(Cl)c1C(=O)NCCCCNC(=O)c1c(C)nn(-c2ccccc2)c1Cl	0	x	-2	74*	0	4	6
Cc1ccccc1N1C(=O)CC2(CCCC2)CC1=O	-2	2	-2	82*	-1	14	-7
CCCCC12CN3CC(C)(CN(C1)C3c1ccc([N+](=O)[O-])o1)C2=O (stereo unspecified)	-2	2	-3	-5	0	7	x
CC1OC(OC2C(O)CC(OC3C(O)CC(OC4CCC5(C)C(CCC6C5CCC5(C)C(C7=CC(=O)OC7)C(O)CC65O)C4)OC3C)OC2C)CC(O)C1O (stereo unspecified)	-6	2	0	94*	x	x	86*
OCCN(CCO)c1ccc(C(c2ccc(Cl)cc2)c2ccc(N(CCO)CCO)cc2Cl)c(Cl)c1	10	-1	-1	-15	0	-1	x
Cc1cc(NC(=S)N(Cc2ccc(Cl)cc2)Cc2ccc(C(=O)O)cc2)ccc1Cl	-4	1	2	-7	9	1	x
COc1cccc(/C=N/NC(=S)Nc2cccc(S(=O)(=O)N(C)C)c2)c1	x	2	-7	-15	-1	x	x
C[C@]12CCC3C(CCC4=CC(O)CC[C@@]43/C=N/O)C1(O)CCC2C1=CC(=O)OC1 (stereo partly specified)	x	-2	-4	80*	x	x	70*
O=C1NC(=O)N(c2ccccc2)C(=O)/C1=C\c1ccc([N+](=O)[O-])s1	5	0	x	x	x	0	x
O=C(Nc1c(Cl)cc2c(c1Cl)Cc1cc([N+](=O)[O-])ccc1-2)C(Cl)Cl	-14	1	0	82*	x	x	-6
SMILES	SSB-PriA inh	TcdB inh	FadD28 binding	PrP UTR inh	BioA inh	Mtb hypoxia inh	PrP UTR cherry
COc1ccc(S(=O)(=O)n2nc(-c3ccc(Cl)cc3)cc2N)cc1OC	-8	2	-1	56*	2	x	1
CC1CCc2c(sc(NC(=O)CSc3ncn[nH]3)c2C#N)C1 (stereo unspecified)	-2	1	-5	70*	1	10	79*
COC(=O)C(CC(C)C)Oc1ccc2c(C)cc(=O)oc2c1 (stereo unspecified)	-12	x	-4	-18	1	6	x
NC(=O)CSc1nccn1-c1cccc(C(F)(F)F)c1	-2	x	x	x	x	x	x
CC(C)OC(=O)c1sc2nc(-c3ccccc3)ccc2c1N	-20	1	-4	54*	1	4	20
Cc1ccc(/C=C/S(=O)(=O)Nc2ccc3c(c2)N(C(=O)c2cccs2)CC3)cc1	3	x	x	x	x	x	x
CCOc1cc(-c2ccc(C)cc2)nc2ccc(C(=O)NCc3ccc4c(c3)OCO4)cc12	-15	x	x	x	x	x	x
O=C(Nc1ccc2oc(=O)ccc2c1)c1ccc2c(c1)OCCO2	7	x	x	x	x	x	x
CCOc1ccccc1C1CC(=O)Nc2cc3c(cc21)OCCO3 (stereo unspecified)	6	x	1	56*	0	5	84*
C=C(C)c1cccc(C(C)(C)NC(=O)NCc2cccnc2)c1	0	1	-1	-9	x	10	x
CCOc1ncccc1C(=O)Nc1cccc(Cl)c1Cl	13	1	-4	-18	x	x	x
COc1ccc(NC(=O)N(C)C[C@H]2Oc3ccc(NC(=O)Nc4ccc(C(F)(F)F)cc4)cc3C(=O)N([C@H](C)CO)C[C@@H]2C)cc1	1	-1	-2	65*	-1	-1	-23
CC(=O)c1ccc(NC(=O)c2onc(C)c2Cl)cc1	-5	1	-1	-17	0	2	x
COc1ccc([C@@]2(C)NN=C3Oc4ccccc4N32)cc1	-18	x	x	x	x	x	x
CCN(CC)C(=O)CSc1nc2sc3c(c2c(=O)n1CCOC)CCC3	-10	0	1	0	0	9	x
COC(=O)C1CCN(c2cc(=O)n(-c3ccc(OC)cc3)c(=O)[nH]2)CC1	-13	0	-4	68*	-2	-4	-15
Cc1nnc(C)n1N=Cc1cc(Br)cc(Br)c1O	-16	x	x	x	x	x	x
